LAP4 TOR yeast = yeast TOR pathway LAP4-GFP modulation | S. cerevisiae LAP4-GFP multiplex, flow cytometry GFP, 3 h; median GFP as percent of DMSO wells | GFP response vs DMSO, % at 10 µM | 0.34% of 320,000 active | AID 2023;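 active = GFP response vs DMSO above a set limit, about the screen mean plus 3 SD, cut at about 150% in these data; inconclusive = under 70 cell events counted for the yeast strain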
RPL19A-GFP yeast = alters RPL19A-GFP fluorescence in TOR pathway yeast screen; AID 2025; percent response vs DMSO, % at 10 µM; S. cerevisiae RPL19A-GFP strain, flow cytometry, 3 h; stronger effect = lower value; 0.3% of 330,000 active;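 active = percent response vs DMSO below 50%; inconclusive = fewer than 70 events counted for the yeast strain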;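 note: median channel GFP fluorescence of the barcoded RPL19A-GFP strain; ratio of sample median GFP to plate DMSO average so 100% = DMSO; lower means less RPL19A-GFP as with rapamycin TOR inhibition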
DSG3 Ab inh = inhibitors of pemphigus antibody binding to human desmoglein-3; DSG3-coupled beads, scFv-anti-DSG3-GFP binding, flow cytometry; stronger effect = lower value; 0.48% of 310,000 active; AID 588358; P32926; binding (percent of control), % at 10 µM;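 active = binding more than 3 SD below its plate's average and above zero; inconclusive = below that plate limit but binding exactly zero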;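 note: hits lower antibody fragment binding to DSG3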
Target sequence (P32926 whole entry, looked up, the tested form may be a part): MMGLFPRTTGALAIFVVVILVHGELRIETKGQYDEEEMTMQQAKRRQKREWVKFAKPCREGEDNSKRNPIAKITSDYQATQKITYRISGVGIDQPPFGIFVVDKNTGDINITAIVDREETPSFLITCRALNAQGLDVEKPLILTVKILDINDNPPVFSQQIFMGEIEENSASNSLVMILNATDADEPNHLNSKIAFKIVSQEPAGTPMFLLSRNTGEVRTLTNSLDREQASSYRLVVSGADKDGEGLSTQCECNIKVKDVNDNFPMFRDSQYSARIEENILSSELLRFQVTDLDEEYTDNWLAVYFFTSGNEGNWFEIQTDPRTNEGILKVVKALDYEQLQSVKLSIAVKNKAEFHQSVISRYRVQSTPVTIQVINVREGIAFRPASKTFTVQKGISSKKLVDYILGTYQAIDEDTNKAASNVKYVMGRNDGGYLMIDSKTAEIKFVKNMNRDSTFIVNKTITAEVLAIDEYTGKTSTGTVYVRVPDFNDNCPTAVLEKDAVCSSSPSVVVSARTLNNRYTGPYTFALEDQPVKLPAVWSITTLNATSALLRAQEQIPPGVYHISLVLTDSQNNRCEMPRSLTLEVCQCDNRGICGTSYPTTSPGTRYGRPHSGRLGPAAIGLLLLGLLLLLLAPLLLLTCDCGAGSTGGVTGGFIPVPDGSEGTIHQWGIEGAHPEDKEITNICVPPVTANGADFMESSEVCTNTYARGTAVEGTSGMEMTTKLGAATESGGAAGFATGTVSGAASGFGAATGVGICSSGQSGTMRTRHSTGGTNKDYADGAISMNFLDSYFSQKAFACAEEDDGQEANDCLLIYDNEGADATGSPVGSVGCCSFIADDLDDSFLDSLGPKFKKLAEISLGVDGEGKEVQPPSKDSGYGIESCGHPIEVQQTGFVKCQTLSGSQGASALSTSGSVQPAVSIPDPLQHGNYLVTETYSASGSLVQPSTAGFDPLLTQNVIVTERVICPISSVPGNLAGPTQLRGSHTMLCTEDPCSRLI
CIT2 TOR yeast = yeast TOR pathway CIT2-GFP modulation; 0.065% of 320,000 active; GFP response vs DMSO, % at 10 µM; S. cerevisiae CIT2-GFP strain, flow cytometry, 3 h; 100 means same as DMSO wells;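 active = GFP response relative to DMSO above a set limit, near the screen mean plus 3 SD, cut at about 150% in these data; inconclusive = Fewer than 70 cells measured for a yeast strain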;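 note: ratio of well median GFP fluorescence to mean of DMSO wells on the plate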
AGP1 TOR yeast = modulators of TOR pathway AGP1-GFP in S. cerevisiae | S. cerevisiae AGP1-GFP multiplex flow cytometry, 3 h; GFP as percent of DMSO wells | GFP response vs DMSO, % at 10 µM | 0.02% of 320,000 active;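 active = GFP response relative to DMSO above a set limit, near screen average plus 3 SD, cut at about 150% in these data; inconclusive = fewer than 70 cells counted for the yeast strain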;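 note: median GFP channel fluorescence of the gated AGP1 strain per well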
MEP2-GFP yeast = modulators of TOR pathway MEP2-GFP in S. cerevisiae; S. cerevisiae MEP2-GFP strain, flow cytometry GFP, 3 h; 100% = DMSO control level; GFP response vs DMSO, % at 10 µM; 0.51% of 330,000 active; AID 2016;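 active = GFP response versus DMSO above a set limit, roughly screen mean plus 3 SD, cut at about 180% in these data; inconclusive = fewer than 70 cells counted for a yeast strain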;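 note: median GFP fluorescence of the barcode-gated MEP2-GFP cells per well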
Starred values were filed as active, the others as inactive; u = inconclusive; x = not tested or not shown; [ ] = dose if it differs, or a comment. Rows were chosen to be rich in hits. Some 1.2% of all compounds tested hit in one or more screens of this group.

SMILES | LAP4 TOR yeast | RPL19A-GFP yeast | DSG3 Ab inh | CIT2 TOR yeast | AGP1 TOR yeast | MEP2-GFP yeast
C=CCn1c(OCc2ccccc2)n[nH]c1=S | 91 | 99 | 97 | 97 | 92 | 100
CCOC(=O)C1CCCN(C(=O)c2ccc(-c3ccc([N+](=O)[O-])cc3)o2)C1 (configuration not stated) | 169* | 96 | 89 | 70 | 84 | 79
CC(=O)Oc1cc(C(=O)OCC(=O)N2CCc3ccccc3C2)cc(OC(C)=O)c1OC(C)=O | 100 | 97 | 96 | 98 | 101 | 92
Cc1ccc(C(=O)N(Cc2nnc(-c3ccccc3Cl)o2)C2CC2)o1 | x | x | 97 | x | x | x
CC(C)c1ccc(O)c(NC(=O)c2ncn[nH]2)c1 | 100 | 96 | 100 | 97 | 96 | 105
Nc1ccc2c(c1)C(=O)C(=O)c1ccccc1-2 | 189* | 100 | 95 | 102 | 115 | 145
CCOC(=O)c1c(NC(=O)C2C3C=CC(C3)C2C(=O)O)sc2c1CCCC2 (configuration not stated) | 96 | 96 | 37* | 100 | 93 | 97
CCn1c(CSc2nnc3ccccn23)nc2cc(C(=O)O)ccc21 | 94 | 101 | 36* | 84 | 93 | 92
CCc1cc(=O)oc2c(CN3CCN(C)CC3)c(O)c(Cl)cc12 | 84 | 44*[may fluoresce violet] | 104 | u | u | 302*[may fluoresce violet]
CCn1c(O)c(N=NC(=O)CNc2cccc(C)c2)c2ccccc21 | 90 | 74 | 83 | u | 15 | 525*[may fluoresce violet]
O=C(CCNc1ccc(F)cc1)c1ccco1 | 98 | 44*[may fluoresce violet] | 102 | u | 22 | 276*[may fluoresce violet]
O=C(CCc1c[nH]c2ccccc12)N1CCN(S(=O)(=O)c2ccc([N+](=O)[O-])cc2)CC1 | x | x | 95 | x | x | x
OCc1cccc[n+]1Cc1ccccc1 | 123 | 107 | 105 | 116 | 116 | 113
CCc1ccc2c(c1)C1(NN=C(c3ccc(C)cc3)S1)C(=O)N2 (configuration not stated) | 84 | 40*[may fluoresce violet] | 95 | u | 15 | 92
Cc1ccc(C(=O)Nc2nc(-c3ccccn3)cs2)o1 | 133 | 97 | 90 | 98 | 103 | 101
CC1=C(C(=O)Nc2ccccc2C(=O)NC2CCCCC2)SCCO1 | 106 | 98 | x | 94 | 102 | 100
COc1ccc(-c2[nH]ncc2N=Nc2cc(C)cc(C)c2)cc1 | 94 | 98 | 86 | 87 | 95 | 98
CCOC(=O)c1c2ccccc2[n+]([O-])n1[C@@H](C)C(N)=O | 105 | 30*[may fluoresce violet] | 131 | u | u | 281*[may fluoresce violet]
Cc1ccc(S(=O)(=O)CCC(=O)c2ccc(F)cc2)cc1 | 112 | 94 | 102 | 164* | 123 | 109
Fc1ccc(C2CC(c3ccco3)=NN2c2ccccc2)cc1 (configuration not stated) | 107 | 96 | x | 96 | 101 | 103
CCCSc1nc(N)c(C#N)c(-c2ccc(C)cc2)c1C#N | 91 | 91 | x | 101 | 94 | 93
Nc1nonc1-n1nnc(C(=O)N/N=C/c2cccc(Cl)c2Cl)c1CN1CCCC1 | 95 | 105 | 97 | 110 | 100 | 99
O=C(CCC(=O)N(CC(=O)NC1CCCC1)c1ccc(F)cc1)Nc1nccs1 | 95 | 104 | 48* | 112 | 104 | 109
COc1ccc(OCc2nnc(SCC(=O)N3CCCc4ccccc43)n2-c2ccc(C)cc2)cc1 | 96 | 66 | 100 | u | 21 | 214*[may fluoresce violet]
C=CCSc1nnc2c(n1)OC(c1cccnc1)Nc1ccccc1-2 (configuration not stated) | 97 | 95 | u | 89 | 95 | 93
O=S(=O)(O)c1ccc(O)c2cc(Nc3ccccc3)ccc12 | x | x | 38* | x | x | x
CN(C)S(=O)(=O)c1ccc2c(c1)C(=NNC(N)=O)c1cc(S(=O)(=O)N(C)C)ccc1-2 | 94 | 101 | 86 | 98 | 98 | 102

Compound activity as filed in PubChem BioAssay.
